T1: UNK ZnF1-3 (human, UniProt Q9C0B0 31-174)
T1 sequence: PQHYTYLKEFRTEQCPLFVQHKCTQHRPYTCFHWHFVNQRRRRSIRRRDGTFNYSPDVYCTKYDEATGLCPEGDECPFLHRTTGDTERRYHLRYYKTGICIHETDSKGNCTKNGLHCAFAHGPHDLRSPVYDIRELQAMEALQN

B1: 55347689_55347809_2221_3pUTR_ENSMUSG00000021488_ENSMUST00000099490|mouse|control|control (ssRNA)
RNA: GGGAGUUCUACAGUCCGACGAUCACUCAGCAGUUUCAGGCUCCAUUGUCUUGGUAGAACCCAUUAAAUGGUCUGCAUGGGAAUUAGUAAUGAGGGAUUUCUGUUUCUCUUUUAUCCUGUUUGUGACAGGAUAUCUAGAAUACUCAACAGAGGAUUGAGCAUCA
B2: chr3:122152592:122152593:-_ENSG00000114030_ENST00000344337|hu_mus|motif|central (ssRNA)
RNA: GGGAGUUCUACAGUCCGACGAUCAUUUGUGAUGGCCCAAGCAGCUUCCUUCCUUGUCCGGAACUCUGCUGUUUGCAAUAUACGGAUAAGAGCUGGGAACAUGUUAGCAUCUAUCACAGUCUGGAUCUGUGCCCUAUUUCCAGCCAACAGAGGAUUGAGCAUCA
B3: chr17:60770872:60770873:+_ENSG00000011028_ENST00000303375|hu_hu|hu_hu_hu_mus_True|1_18 (ssRNA)
RNA: GGGAGUUCUACAGUCCGACGAUCUCUUUAAAAAAAAAAAAAAAAAGACAAACAAUAAUAGCACAUUUCGAGAAUCAAGAACUACAAUAGAGGGUCCGCUUUGAGUUUUUGUUCACAACAUUGUCCCCUGGGACACGACCAGGACAACAGAGGAUUGAGCAUCA
B4: chr17:60770872:60770873:+_ENSG00000011028_ENST00000303375|hu_hu|hu_hu_hu_mus_True|58_68 (ssRNA)
RNA: GGGAGUUCUACAGUCCGACGAUCUCUUUAAAAAAAAAAAAAAAAAGACAAACAAUAAUAGCACAUUAUUUAAAAAAUCAACUACAGUAGAGGGUCCGCUUUGAGUUUUUGUUCACAUCGUCCUGCACUGGGACACGGGGACUGCAACAGAGGAUUGAGCAUCA
B5: chr17:60770872:60770873:+_ENSG00000011028_ENST00000303375|hu_hu|hu_hu_hu_mus_True|1_68 (ssRNA)
RNA: B4 RNA with U77A, C78G, G86A, G137A, G138C, G139C, C141G, U142G, G143A
B6: chr17:60770872:60770873:+_ENSG00000011028_ENST00000303375|hu_hu|hu_hu_hu_mus_True|18_68 (ssRNA)
RNA: B4 RNA with U77A, C78G, G86A, U117A, G119A, C121U, C122G, G124C, A126C
B7: chr17:60770872:60770873:+_ENSG00000011028_ENST00000303375|hu_hu|hu_hu_hu_mus_True|28_68 (ssRNA)
RNA: GGGAGUUCUACAGUCCGACGAUCUCUUUAAAAAAAAAAAAAAAAAGACAAACAAUAAUAGCACAUUAUUUAAAAAAAGAACUACAAUAGAGGGUCCGCUUUGAGUUGUCCAUGUUCUCGUCCUGCACUGGGACACGGGGACUGCAACAGAGGAUUGAGCAUCA
B8: chr17:60770872:60770873:+_ENSG00000011028_ENST00000303375|hu_hu|hu_hu_hu_mus_True|68_68 (ssRNA)
RNA: B4 RNA with U77A, C78G, G86A
B9: chr17:60770872:60770873:+_ENSG00000011028_ENST00000303375|hu_hu|hu_hu_hu_mus_True|1_38 (ssRNA)
RNA: GGGAGUUCUACAGUCCGACGAUCUCUUUAAAAAAAAAAAAAAAAAGACAAACAAUAAUAGCACAUUUCGAGAAUCAAGAACUACAAUAGAGGGUCCAUGUCUUCGAUUUGUUCACAUCGUCCUGCACUGGGACACGACCAGGACAACAGAGGAUUGAGCAUCA
B10: chrX:71482573:71482574:-_ENSMUSG00000031328_ENSMUST00000144429|mus_hu|FALSE|FALSE (ssRNA)
RNA: GGGAGUUCUACAGUCCGACGAUCCUGCCACUGAGAAAGGGCUCUUAGGGAUGGGAUCCCCUCCAUAAGUGACAUUGACGCCUACUGGACCCUGCUGGACAGGCGUGUACUUGACUGUGUAGGUGUUGUCAUGGUGGUCGAUGACAACAGAGGAUUGAGCAUCA
B11: chr6:38652254:38652255:-_ENSG00000124767_ENST00000373365|hu_hu|hu_hu_hu_mus_False|18_28 (ssRNA)
RNA: GGGAGUUCUACAGUCCGACGAUCCGAGAACUUCAUAGCAGGGAAGUCAAGCUUCUGCAGGAGGGUCAGUCCAAGAACCCUCGUAUAAAAAUCCAGGGACUUCUUAGGAUCCUUCACUCGUAGCAUGGUUUGCUGCAGUAGAAACAACAGAGGAUUGAGCAUCA
B12: chr18:67804014:67804015:+_ENSMUSG00000024537_ENSMUST00000025418|mus_hu|FALSE|FALSE (ssRNA)
RNA: GGGAGUUCUACAGUCCGACGAUCACAAUCGGUAUAGAAGUAACCAAUCUUAGACAUAUUCAGUGUAGAAAUAAUCAGAUCCAUUGCAAGCUGGCCAACAUUUCCAACAGAUACUGCUGGCCUGAAGAUGGGAGUGGAGAGGGACAACAGAGGAUUGAGCAUCA
B13: 58380664_58380784_167_CDS_ENSMUSG00000075700_ENSMUST00000107924|mouse|control|control (ssRNA)
RNA: GGGAGUUCUACAGUCCGACGAUCCUUGAGCAGCGGCCCGGUGGCGUACUGCAUCUUUAAUCUCUUGCUGGGCACGCCGCCCAGGUUGGCAGAGGCCUCGCUGCGGACCACCGCCGACGCCGCCACCAGCAGAAGCAGCAGGAGCAACAGAGGAUUGAGCAUCA
B14: 5649169_5649289_955_CDS_ENSG00000160633_ENST00000592224|human|control|control (ssRNA)
RNA: GGGAGUUCUACAGUCCGACGAUCACAGUCCGUCCUCUCGCCAUCGCCUGGCUGCUCCGCGGGCUCCCUUUUCACUACCGCUAACAGGCUGUCUGCCUUGCUCGACUGAGCGUGUGCUGUUGACUCGCUGGCCAAAUCUAAAUCCAACAGAGGAUUGAGCAUCA

Substitutions are numbered along the chain they refer to. In all, about 24,000 sequences were measured (“enrichment r”: median about 0.99, highest 2% from about 3.7 on). For the sample, the highest values were picked, then their nearest neighbours and some sequences at random.

This experiment has as its target T1, UNK ZnF1-3. The experiment is described as follows: nsRBNS (natural sequence RNA bind-n-seq); RBNS binding buffer (assumed for nsRBNS): 25 mM Tris pH 7.5, 150 mM KCl, 3 mM MgCl2, 0.01% Triton X-100, 500 ug/ml BSA, 20 U/ml SUPERase-In, 4 C; UNK is unkempt and MSI1 is Musashi-1; names of the RNAs are library labels; protein concentration not given here; high values mean tight binding.
The molecule B1 gave a binding signal of 0.567 enrichment R.

Turning to B2, the binding signal is 0.808 enrichment R.

With B3, the binding signal was 3.43 enrichment R.

Turning to B4, the binding signal stood at 4.95 enrichment R.

As to B5, the binding signal came out at 3.57 enrichment R.

In the case of B6, the binding signal is 4.47 enrichment R.

On to B7, for which the binding signal was determined as 4.92 enrichment R.

Molecule B8 came in with a binding signal of 4.87 enrichment R.

Consider B9, for which the binding signal turned out to be 2.39 enrichment R.

B10 registered a binding signal of 0.8 enrichment R.

With B11, the binding signal was 0.508 enrichment R.

For B12, the binding signal worked out at 1.13 enrichment R.

B13: the binding signal came out at 0.563 enrichment R.

The molecule B14 gave a binding signal of 0.689 enrichment R.
